Laboratory results reported in PubChem BioAssay AID1851 (National Center for Advancing Translational Sciences (NCATS), 2009).
The campaign covered roughly 16,000 compounds. About 4,000 (25%) were called active. Another 26% or so got no clear call; they are omitted. The call rests on the fitted dose curve; in most records, active means well fitted curve in the direction sought with a large enough effect; inconclusive means small, poorly fitted or top-dose-only effect, or effect the other way; inactive means no such curve, though single readings can be large or run the other way. These entries were drawn from the full list.

target: Cytochrome P450 2C9 (Homo sapiens) (UniProt P11712); assay: Cytochrome panel assay with activity outcomes; conditions: recombinant CYP, pro-luciferin dealkylation, luminescence, p450-cyp2c9; series mostly up to 57.1 µM; activity, negative = inhibition: at the top concentration
On the % scale 0 is the no-effect control and ±100 the full control effect.

Chain of Cytochrome P450 2C9 (Homo sapiens) (P11712 whole entry, looked up): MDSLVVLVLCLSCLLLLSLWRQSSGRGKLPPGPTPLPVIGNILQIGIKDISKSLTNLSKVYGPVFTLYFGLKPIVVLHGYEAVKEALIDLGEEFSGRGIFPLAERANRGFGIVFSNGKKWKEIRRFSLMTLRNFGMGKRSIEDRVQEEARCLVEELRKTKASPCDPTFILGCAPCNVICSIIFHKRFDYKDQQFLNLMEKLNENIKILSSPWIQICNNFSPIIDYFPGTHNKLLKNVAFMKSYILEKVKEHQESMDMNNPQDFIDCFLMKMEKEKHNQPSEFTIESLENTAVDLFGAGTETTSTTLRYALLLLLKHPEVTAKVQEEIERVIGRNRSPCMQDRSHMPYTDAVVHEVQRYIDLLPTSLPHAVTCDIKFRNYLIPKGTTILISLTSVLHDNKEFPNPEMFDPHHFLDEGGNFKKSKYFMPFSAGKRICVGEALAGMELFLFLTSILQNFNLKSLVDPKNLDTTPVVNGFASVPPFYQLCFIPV

| Compound | activity, negative = inhibition | AC50 |
| --- | --- | --- |
| Cc1ccc(S(=O)(=O)c2c(C)nn(C(C)(C)C)c2OC(=O)c2cccs2)cc1 |  | 3.16 µM (active) |
| O=C(N/N=C/c1cccc([N+](=O)[O-])c1)c1cc2c(ccc3ccccc32)o1 | 8.69% (inactive) |  |
| O=C(O)[C@@H]1[C@@H](C(=O)NCc2ccncc2)[C@@H]2C=C[C@@H]1O2 | -12.4% [at 11.4 µM] (inactive) |  |
| CCc1nnc(NS(=O)(=O)c2ccc(N=Cc3c(C)[nH]n(-c4ccc(C)cc4)c3=O)cc2)s1 |  | 8.91 µM (active) |
| CC(C)CNC(=O)O | -4.26% [at 11.4 µM] (inactive) |  |
| CC(CO)(CO)Nc1ncnc2ccccc12 | 15.3% [at 11.4 µM] (inactive) |  |
| CCc1ccc(N(C(=O)c2ccoc2C)C(C(=O)NC2CCCC2)c2ccc(OC)cc2)cc1 (stereo unspecified) |  | 28.2 µM (active) |
| CN(Cc1ccco1)c1ncncc1-c1ccoc1 | -8.69% [at 2.29 µM] (inactive) |  |
| O=C(CCN1C(=O)C2C3C=CC(C3)C2C1=O)Nc1c(F)cccc1F (stereo unspecified) | -21.6% (inactive) |  |
| CS(=O)(=O)N1CCC[C@@]2(CCN(c3ncccn3)C2)C1 | 8.97% (inactive) |  |
| O=C(Oc1ccccc1)N1CCC2(CC1)CCN(c1cccc(-c3ccccc3)c1)CC2 | -2.21% (inactive) |  |
| Cc1cccc(CSCCNC(=O)c2ccc(N(C)S(=O)(=O)c3ccccc3)cc2)c1 |  | 0.562 µM (active) |
| COc1cc(C=O)ccc1OCCOCCOc1ccccc1Cl |  | 12.6 µM (active) |
| Cc1cc(NC(=O)C2C3C(=O)N(Cc4ccc(Cl)cc4)C(C(=O)NC(C)(C)C)C34C=CC2(C)O4)no1 (stereo unspecified) | -51.8% (inactive) |  |
| COc1ccc(C(=O)Nc2ccc(NC(=O)c3ccco3)c(Cl)c2)cc1OC | -6.18% (inactive) |  |
| Cc1ccc(SCc2[nH]nc3c2C(C(C)C)C(C#N)=C(N)O3)cc1 (stereo unspecified) |  | 7.08 µM (active) |
| COCCn1c(=O)c(-c2ccc(OC)cc2)nc2cnc(N3CCOCC3)nc21 | 17.6% (inactive) |  |
| O=C(Cn1nc(C(F)F)cc1C(F)F)N/N=C/c1ccc2c(c1)OCO2 | -10% (inactive) |  |
| O=C(Nc1cnn(Cc2ccc(Cl)cc2Cl)c1)c1cc(-c2cccs2)on1 |  | 8.91 µM (active) |
| COC(=O)c1ccc(N2CCN(c3ccccc3)CC2)c(NC(=O)C2CC2)c1 | -15.9% (inactive) |  |
| CCCC(=O)NNC(=O)Nc1ccccc1 | -2.98% (inactive) |  |
| COC(=O)[C@@]1(Cc2ccc(F)cc2)[C@H]2c3cc(C(=O)N4CCCC4)n(Cc4ccc(Cl)c(C(F)(F)F)c4)c3C[C@H]2CN1C(=O)c1ccccc1 |  | 12.6 µM (active) |
| O=C1OCCC1Sc1nnnn1-c1ccccc1 (stereo unspecified) | -15.2% (inactive) |  |
| CC(C)CC(=O)N[C@H](C(=O)N[C@H](C(=O)N[C@@H](CC(C)C)[C@H](O)CC(=O)N[C@@H](C)C(=O)N[C@@H](CC(C)C)[C@H](O)CC(=O)O)C(C)C)C(C)C | 0.404% [at 25.6 µM] (inactive) |  |

| Compound | activity, negative = inhibition | AC50 |
| --- | --- | --- |
| COc1cccc(Cn2c(=O)c(-c3ccccc3)nc3cnc(N4CCNCC4)nc32)c1 |  | 12.6 µM (active) |
| CCCC[C@@H]1C[C@H]1C(NC(=O)c1ccco1)c1ccc(Cl)cc1 (stereo partly specified) |  | 3.98 µM (active) |
| O=c1[nH]c(SCc2ccccc2[N+](=O)[O-])nc2nc[nH]c12 | 11.4% [at 11.4 µM] (inactive) |  |
| CN(C)c1ncc2nc(-c3cc(F)cc(F)c3)c(=O)n(Cc3cccs3)c2n1 | 0.26% (inactive) |  |
| FC(F)(F)c1nc(-c2ccncc2)ncc1-c1nnnn1-c1ccccc1 |  | 2.82 µM (active) |
| CC(CP(=O)(O)O)NC(=O)Cc1ccccc1 (stereo unspecified) | -17.6% (inactive) |  |
| COC(=O)[C@@]1(Cc2ccc(OC)cc2)[C@H]2c3cc(C(=O)N(C)C)[nH]c3C[C@H]2CN1C(=O)c1ccccc1 |  | 3.98 µM (active) |
| CC1(C)O[C@@H]2O[C@H]([C@H](O)CO/N=C3/[C@H]4O[C@@H]4[C@@H](O)[C@H]4[C@H]3CCn3c(=O)n(-c5ccccc5)c(=O)n34)[C@@H](O)[C@@H]2O1 | 15.4% [at 11.4 µM] (inactive) |  |
| CCOC(=O)/C(=C/Nc1ccccc1)[N+](=O)[O-] | -19.7% (inactive) |  |
| COC(=O)CCC(=O)Nc1cccc(C(=O)Nc2cccc(Cl)c2)c1 |  | 3.16 µM (active) |
| O=P(O)(O)CCP(=O)(c1ccccc1)c1ccccc1 | 1.21% (inactive) |  |
| O=C(O)[C@H]1C[C@H](C(=O)O)N1 | 24.8% (inactive) |  |
| CCOC(=O)C1=C(C)NC(=O)NC1c1ccoc1 (stereo unspecified) |  | 12.6 µM (active) |
| Nc1ncnc2c([C@@H]3O[C@@H](CO)[C@H](O)[C@@H]3O)nsc12 | -6.07% [at 11.4 µM] (inactive) |  |
| OC(COc1ccc(OCC(O)CN2CCCCCC2)cc1)CN1CCCCCC1 (stereo unspecified) | -0.623% (inactive) |  |
| Cc1cc(SCC(=O)c2ccc(Br)cc2)cc(C)[o+]1 |  | 2.51 µM (active) |
| Cc1noc(C)c1-c1nc(N2CCN(C)CC2)c2ccccc2n1 | 1.84% [at 2.29 µM] (inactive) |  |
| OC1(c2ccc(OC(F)F)cc2)CSC(=Nc2cccnc2)N1C1CC1 (stereo unspecified) |  | 5.01 µM (active) |
| O=C(N[C@@H](c1ccccc1)[C@@H]1C[C@H]1C(=O)O)OCc1ccccc1 | -6.48% (inactive) |  |
| N=C(N)SCCc1ccncc1 | 6.27% [at 11.4 µM] (inactive) |  |
| COc1ccccc1NC(=O)CCN1C(=O)C2CC=C(Cl)CC2C1=O (stereo unspecified) | 19.4% (inactive) |  |
| COCC(=O)O[C@]1(CCN(C)CCCc2nc3ccccc3[nH]2)CCc2cc(F)ccc2[C@@H]1C(C)C | 13.1% (inactive) |  |
| c1ccc2c(NCCN3CCOCC3)nc(-c3ccoc3)nc2c1 | -0.137% [at 2.29 µM] (inactive) |  |
| CC(=O)c1cc(C)ccc1OC(=O)CCN1C(=O)C2C3c4ccccc4C(c4ccccc43)C2C1=O (stereo unspecified) | -22.5% (inactive) |  |

| Compound | activity, negative = inhibition | AC50 |
| --- | --- | --- |
| CCCCOc1ccc(C(=O)CCN2CCCCC2)cc1 |  | 2.51 µM (active) |
| Cc1cc(C)c(C#N)c(SCc2cc3c(cc2Cl)OCO3)n1 |  | 3.16 µM (active) |
| C=C(Br)CN(C)CC(=C)Br | 2.22% [at 11.4 µM] (inactive) |  |
| Cc1c(C(=O)NN2CCN(C)CC2)cccc1[N+](=O)[O-] | 32.4% (inactive) |  |
| c1ccc(C(CCN2CC3CCC(CC3)C2)c2ccccc2)cc1 | 8.36% [at 11.4 µM] (inactive) |  |
| CC(C)SC(=N)N | -9.07% (inactive) |  |
| CCNc1ncc2nc(-c3cccc(C#N)c3)c(=O)n(CCC#N)c2n1 | -9.32% (inactive) |  |
| CC(C)(C)C(=O)N1CCN(c2ccc([N+](=O)[O-])c(NCC3CCCO3)c2)CC1 (stereo unspecified) |  | 12.6 µM (active) |
| CN1CCN(CCCN2c3ccccc3Sc3ccc(S(=O)(=O)N(C)C)cc32)CC1 | 1.24% [at 25.6 µM] (inactive) |  |
| CC(Sc1nc(NCc2ccccc2)nc(N(C)C)n1)C(=O)Nc1ccccc1 (stereo unspecified) |  | 0.562 µM (active) |
| CC1(C)C2([N+](=O)[O-])CN3CC1([N+](=O)[O-])CN(C2)C31CCCC1 | -7.73% (inactive) |  |
| Cc1cc(N2CCOCC2)nc2ccc(Cc3ccc4nc(N5CCOCC5)cc(C)c4c3)cc12 |  | 3.98 µM (active) |
| Cc1nnc(S(=O)(=O)c2ccc(N=Nc3c(N)nc(N)nc3N)cc2)s1 | -2.75% [at 11.4 µM] (inactive) |  |
| O=C(Nc1ccc(OC(=O)c2cccnc2)cc1)c1cccnc1 | -16.9% (inactive) |  |
| O=C(O)Cn1c(-c2ccccc2)nc2ccccc21 | -9.81% (inactive) |  |
| c1ccc(CCc2nc(-c3ccccc3)no2)cc1 |  | inactive |
| CCCCCCCCCCCCCCCCCCOC[C@@H](COP(=O)([O-])OCC[N+](C)(C)C)OC | 11.6% (inactive) |  |
| CCOC(=O)c1cc(C#N)c(Oc2ccccc2OC)nc1-c1ccccc1 |  | 7.08 µM (active) |
| CCOC(=S)NC(=O)c1sc2ccccc2c1Cl |  | 0.0631 µM (active) |
| c1cncc(-c2cc(NCc3cccs3)ncn2)c1 | -6.08% [at 2.29 µM] (inactive) |  |
| Cc1cc(Cl)ccc1Nc1sc(C(=O)c2cc3cc(Cl)ccc3o2)c(N)c1C#N |  | 1.26 µM (active) |
| CCOc1ccc(N2C(=O)/C(=C/c3cccs3)N(CC(=O)OC)C2=S)cc1 | 29.2% (inactive) |  |
| CC(=O)N1c2ccc(S(=O)(=O)CCC(=O)O)cc2CC1C (stereo unspecified) |  | inactive |
| COc1ccc(CNc2cc(-c3ccccc3CN(C)C)ncn2)c(OC)c1 | 4.22% [at 2.29 µM] (inactive) |  |

| Compound | activity, negative = inhibition | AC50 |
| --- | --- | --- |
| Cc1oc2c(C)c(O)ccc2c(=O)c1-c1ccc2ccccc2n1 | -13.7% (inactive) |  |
| O=C(O)c1cc2ccccc2c(Cc2cc3ccccc3c(C(=O)O)c2O)c1O (tested in a mixture with another compound) | -15.8% [at 25.6 µM] (inactive) |  |
| O=[N+]([O-])c1ccc(S(=O)(=O)Cc2ccccc2)c2nonc12 |  | 0.316 µM (active) |
| COc1cccc(/C=N\NC(=O)C2C(=O)NCC2c2ccccc2)c1O (stereo unspecified) |  | 14.1 µM (active) |
| CC(=O)Nc1ccc(N2C(=O)CSC2c2c(F)cccc2Cl)cc1 (stereo unspecified) |  | 10 µM (active) |
| CC(=O)OCC(=O)[C@@]1(O)CC[C@@H]2[C@H]3CCC4=CC(=O)C=C[C@]4(C)[C@]3(F)[C@@H](O)C[C@@]21C | -6.12% [at 25.6 µM] (inactive) |  |
| COc1ccc(NC(=O)N2CC[C@@]3(CCCN(C(=O)c4cc(C(F)(F)F)cc(C(F)(F)F)c4)C3)C2)cc1 | -2.5% (inactive) |  |
| O=C(c1ccco1)N1CCC2(CCN(Cc3nccs3)CC2)CC1 | 3.85% (inactive) |  |
| COCCNC(=O)C(c1ccc(C)o1)N(CC1CCCO1)C(=O)Cn1nnc2ccccc21 (stereo unspecified) | -0.853% (inactive) |  |
| O=S(=O)(O)c1cc(O)c2c(N=Cc3ccccc3O)cc(S(=O)(=O)O)cc2c1 |  | 3.16 µM (active) |
| Cc1ccccc1-c1cncnc1Nc1ccc(F)cc1 | -14.2% [at 2.29 µM] (inactive) |  |
| Cc1nc2c(n1C1CCCCC1)C(=O)c1ccccc1C2=O |  | 15.8 µM (active) |
| N[C@@H](Cc1[nH]nc2ccccc12)C(=O)O | 7.77% [at 11.4 µM] (inactive) |  |
| CCOC(=O)C(=CNCC(=O)O)C(=O)OCC | -3.32% (inactive) |  |
| CCN1CCN(c2nc(-c3ccccn3)nc3ccccc23)CC1 | -23.3% (inactive) |  |
| Cc1cc(NCCO)c2ccccc2n1 | -11.5% (inactive) |  |
| CCN1C(=O)C=CC1=O |  | inactive |
| O=C(CSc1c[nH]c2ccccc12)N1CCOCC1 | 14.4% (inactive) |  |
| O=C(Nc1ccc2ccccc2c1)c1onc2c1CCCC2 | -24.2% (inactive) |  |
| O=C1c2ccccc2C(=O)N1CCCCN(C(=O)c1cccc([N+](=O)[O-])c1)c1ccc(Cl)cc1 |  | 7.08 µM (active) |
| C[C@@H](C(=O)NCc1ccccn1)[C@H]1C[C@]1(C)[C@H](NC(=O)OCc1ccccc1)c1ccccc1 |  | 10 µM (active) |
| COc1cccc(Nc2ncc3nc(CCc4ccccc4)c(=O)n(CCC#N)c3n2)c1 | 10.7% (inactive) |  |
| CC(=O)C=NCC(=O)O | -1.6% [at 11.4 µM] (inactive) |  |
| CCOc1ccc(C(=O)CN2CCN(S(=O)(=O)c3ccc(F)cc3)CC2)cc1 | -47.6% (inactive) |  |
